Laboratory results from PubChem BioAssay AID488852 (National Center for Advancing Translational Sciences (NCATS), 2010).
Active and inactive are the calls of the source. The call rests on the fitted dose curve; in most records, active means well fitted curve in the direction sought with a large enough effect; inconclusive means small, poorly fitted or top-dose-only effect, or another doubt; inactive means no such curve, though single readings can be large or run the other way.

Molecular target: Lysosomal acid glucosylceramidase (Homo sapiens) (UniProt P04062)
Assay: qHTS Assay for Inhibitors and Activators of N370S glucocerebrosidase as a Potential Chaperone Treatment of Gaucher Disease: Activity in N370S Spleen Homogenate Confirmation Using Alternate Substrate for Probe SAR
Details: N370S patient spleen homogenate, resorufin-glucoside fluorescence; series mostly up to 57.5 µM; activity change, negative = inhibition: at the top concentration
Source text: NIH Chemical Genomics Center [NCGC] NIH Molecular Libraries Probe Production Centers Network [MLPCN] MLPCN Grant: MH086442-01 Assay Submitter (PI): Wei Zheng Glucocerebrosidase (GC) catalyzes the hydrolysis of beta-glucocerebroside to glucose and ceramide in lysosomes. Mutations in the glucocerebrosidase gene result in Gaucher disease, an autosomal recessive lysosomal storage disorder. Many of the mutations encountered in patients with Gaucher disease are missense alterations that may cause misfolding, decreased stability and/or mistrafficking of this lysosomal protein. […] These inhibitors include iminosugar analogs and three non-iminosugar inhibitors identified from a previous HTS of 62,000 compounds with the wild type recombinant enzyme. However, the enhancement of enzyme activity by the chaperone action of an enzyme inhibitor must be balanced against the direct inhibition of the enzyme. An enzyme activator could also function as a chaperone by binding to the enzyme and helping to correct its misfolding and mistrafficking. While activators for GC have not yet been identified, they may have better therapeutic potential than inhibitors. Therefore the discovery and development of chemical activators may provide a new strategy for the chaperone therapy. We have optimized a new assay using N370S mutant GC derived from the spleen of a Gaucher patient. […] In addition, the MLPCN compound library has expanded, which increases the chance of finding new and better probes. This confirmation assay tests for compound activity in spleen homogenate from a patient homozygous for the N370S mutation using an alternate resorufin-based substrate.
NCGC Assay Protocol Summary: This is a fluorogenic enzyme assay with resorufin-beta-D-glucopyranoside as the substrate and mutant N370S glucocerebrosidase from human spleen homogenate as the enzyme preparation. Upon the hydrolysis of this fluorogenic substrate, the resulting product, […] which can be detected by a standard fluorescence plate reader. Data were normalized to the controls for basal activity (without enzyme) and 100% activity (with enzyme). The AC50 values were determined from concentration-response data modeled with the standard Hill equation. Assay buffer: 50 mM citric acid (titrated with potassium phosphate to pH 5.0), 100 mM potassium chloride, 10 mM sodium chloride, 1 mM magnesium chloride, 0.01% Tween-20. 1536-well assay protocol: (1) Add 2 ul/well of spleen homogenate (27 ug final) (2) Add 23 nL compounds in DMSO solution. The final titration was 0.5 nM to 58 uM. (3) Add 2 ul of substrate (1 mM final) (4) Incubate at 37C for 40 min. (5) Add 2 ul stop solution (1M NaOH and 1M Glycine mixture, pH 10) (6) Detect the assay plate in a ViewLux plate reader (PerkinElmer) with Ex=365 nm and Em=440nm. Keywords: Glucocerebrosidase, beta-glucosidase, Gaucher Disease, pharmacological chaperone, chaperone therapy, high throughput screening, glucocerebrosidase inhibitor, MLSMR, MLSCN, NIH Roadmap, qHTS and NCGC

Chain of Lysosomal acid glucosylceramidase (Homo sapiens) (P04062 whole entry N409S): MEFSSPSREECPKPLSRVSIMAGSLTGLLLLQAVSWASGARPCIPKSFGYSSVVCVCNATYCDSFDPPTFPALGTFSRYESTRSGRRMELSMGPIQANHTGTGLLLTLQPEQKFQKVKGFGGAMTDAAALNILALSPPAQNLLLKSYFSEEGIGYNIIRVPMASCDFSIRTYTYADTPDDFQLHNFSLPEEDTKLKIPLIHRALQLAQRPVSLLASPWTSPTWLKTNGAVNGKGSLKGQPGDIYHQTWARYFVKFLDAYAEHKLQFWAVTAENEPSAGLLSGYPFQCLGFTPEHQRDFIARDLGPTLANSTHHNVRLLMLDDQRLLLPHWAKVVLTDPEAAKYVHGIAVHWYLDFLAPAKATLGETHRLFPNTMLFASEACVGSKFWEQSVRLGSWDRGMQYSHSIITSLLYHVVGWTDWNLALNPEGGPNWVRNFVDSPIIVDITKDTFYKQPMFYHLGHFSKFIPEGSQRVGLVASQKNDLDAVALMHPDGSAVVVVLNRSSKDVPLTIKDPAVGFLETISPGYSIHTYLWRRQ

Activity change, negative = inhibition, inactive:
Cc1cc(C)n2ncc(C(=O)Nc3ccc(Br)cc3)c2n1 16.8%, C#Cc1ccc(NC(=O)c2cnn3c(C)cc(C)nc23)cc1 20.9%, COc1ccc(NC(=O)c2cnn3c(C)cc(C)nc23)cc1OC 0.0219%, CC(=O)c1ccc(NC(=O)c2cnn3c(C)cc(C)nc23)cc1 0.0219%, Cc1cc(C)n2ncc(C(=O)Nc3cccc(C(F)(F)F)c3)c2n1 0.0219%, Cc1cc(C)n2ncc(C(=O)NC(C)C)c2n1 -22.2%, COc1ccc(NC(=O)c2cnn3c(C)cc(C)nc23)cc1 -0.21%, CNC(=O)c1cnn2c(C)cc(C)nc12 -0.211%, Cc1cc(C)n2ncc(C(=O)NCc3ccco3)c2n1 0.0344%, Cc1cc(C)n2ncc(C(=O)NCc3ccccc3)c2n1 -24.6%, Cc1cc(C)n2ncc(C(=O)Nc3ccc4c(c3)CCC4)c2n1 -0.211%, COc1ccc(NC(=O)c2cnn3c(C)cc(C)nc23)cc1F 22.7%, CC(=O)Nc1ccc(NC(=O)c2cnn3c(C)cc(C)nc23)cc1 -24.9%, Cc1cc(C)n2ncc(C(=O)Nc3ccc(C(C)(C)C)cc3)c2n1 -0.21%, Cc1cc(C)n2ncc(C(=O)Nc3ccc4c(c3)OCCO4)c2n1 0.0219%, COc1ccc(NC(=O)c2cnn3c(C)cc(C)nc23)cc1Cl -14.1%, Cc1cc(C)n2ncc(C(=O)Nc3ccncc3)c2n1 0.0344%, Cc1cc(C)n2ncc(C(=O)Nc3ccc(C#N)cc3)c2n1 -24.2%, Cc1ccc(NC(=O)c2cnn3c(C)cc(C)nc23)cc1 -0.21%, CCc1ccc(NC(=O)c2cnn3c(C)cc(C)nc23)cc1 -0.211%, Cc1cc(C)n2ncc(C(=O)Nc3cccc(C#N)c3)c2n1 -0.211% [at 19 µM], O=C(Nc1cnn(Cc2ccc(F)cc2)c1)c1cnn2c(C(F)F)cc(-c3ccccc3)nc12 0.0344%, COc1cc(NC(=O)c2cnn3c(C)cc(C)nc23)cc(OC)c1OC 0.0219%, Cc1cc(C)n2ncc(C(=O)N3CCCC3)c2n1 -0.211%, Cc1cc(C)n2ncc(C(=O)NC3CCCCC3)c2n1 -0.211%, Cc1cccc(NC(=O)c2cnn3c(C)cc(C)nc23)c1 -0.21%, Cc1cc(C)n2ncc(C(=O)Nc3ccccc3C)c2n1 -15.4%, Cc1cc(C)n2ncc(C(=O)Nc3ccc4c(c3)OCO4)c2n1 0.0219%, Cc1cc(C)n2ncc(C(=O)Nc3ccccc3)c2n1 -18.7%, CC(=O)c1cccc(NC(=O)c2cnn3c(C)cc(C)nc23)c1 17.3%, Cc1cc(C)n2ncc(C(=O)NCC(C)C)c2n1 -0.211%, Cc1cc(C)n2ncc(C(=O)Nc3ccc(C)c(C)c3)c2n1 0.0219%, Cc1cc(C)n2ncc(C(=O)Nc3ccc(C(F)(F)F)cc3)c2n1 23.7%, Cc1ccc(NC(=O)c2cnn3c(C)cc(C)nc23)c(C)c1 -0.21%, Cc1cc(C)n2ncc(C(=O)Nc3ccc(S(C)(=O)=O)cc3)c2n1 0.0344%, CC(=O)Nc1ccccc1NC(=O)c1cnn2c(C)cc(C)nc12 -23.8%

outcome, inactive:
Cc1cc(C)n2ncc(C(=O)NC3CCC(C(C)(C)C)CC3)c2n1 (configuration not stated)
